# Laboratory results as given in PubChem BioAssay (Tox21).
# Records with an inconclusive call do not appear. Where a call stands in place of a potency, no number is given. Active and inactive are the calls of the source. The call rests on the fitted dose curve; in most records, active means well fitted inhibition curve with a large enough effect in the repeat runs; inconclusive means weak or mixed curves; inactive means no such curve, though single readings can be large or run the other way.
# Target: Cytochrome P450 3A4 (Homo sapiens) (UniProt P08684)
# Sequence (P08684 whole entry, looked up): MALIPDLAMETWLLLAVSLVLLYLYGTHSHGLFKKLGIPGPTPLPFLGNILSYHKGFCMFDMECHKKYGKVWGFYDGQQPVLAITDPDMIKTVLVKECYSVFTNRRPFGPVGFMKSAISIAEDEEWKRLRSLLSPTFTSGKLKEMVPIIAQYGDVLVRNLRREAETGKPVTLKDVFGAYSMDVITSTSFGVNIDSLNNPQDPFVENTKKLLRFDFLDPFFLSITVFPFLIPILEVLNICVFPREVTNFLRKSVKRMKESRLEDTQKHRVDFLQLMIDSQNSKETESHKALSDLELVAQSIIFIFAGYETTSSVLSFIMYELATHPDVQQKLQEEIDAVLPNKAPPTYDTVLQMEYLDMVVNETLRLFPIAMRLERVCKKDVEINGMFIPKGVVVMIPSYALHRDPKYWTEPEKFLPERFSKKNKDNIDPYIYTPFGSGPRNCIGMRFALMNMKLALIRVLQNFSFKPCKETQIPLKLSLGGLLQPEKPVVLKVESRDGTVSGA
# Experiment: Cytochrome P450 Family 3 Subfamily A Member 4 (CYP3A4) small molecule antagonists: luciferase reporter qHTS assay (AID 1671201); further: nearly all actives have a fitted effect of over 50% in size
# Conditions: P450-Glo CYP3A4 enzyme, luciferin luminescence, 1 h; series mostly up to 115 µM
# In short: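 Setup: enzyme-substrate mix, compound pin transfer, 10 min RT. Reaction: NADPH regeneration solution, 1 h RT. Readout: detection reagent stops turnover, luminescence measured after 20 min, expressed in relative luminescence units.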
# Potency means the concentration at half of the fitted maximal effect.
row,SMILES,Potency
1,SC1CCCCC1,inactive
2,Cc1cc(Br)ccc1NC(=O)CCl,inactive
3,CCCCCCCCc1ccc(Nc2ccc(CCCCCCCC)cc2)cc1,inactive
4,CC(C)=NNC(N)=S,inactive
5,CCCC(C)C=O (stereo not drawn),inactive
6,O=C(Nc1ccc([N+](=O)[O-])cc1)Nc1ccc([N+](=O)[O-])cc1 (tested in a mixture with another compound),inactive
7,NC(=O)c1ccccc1Cl,inactive
8,CCOc1nc(F)cc2nc(S(=O)(=O)Nc3c(Cl)cccc3C(=O)OC)nn12,35.6 µM (active)
9,Cc1c[nH]c(=O)[nH]c1=O,inactive
10,CCc1cccc(CC)c1,inactive
11,CC1=CC[C@@H](C(C)(C)O)CC1,inactive
12,O=[N+]([O-])c1ccc(CO)cc1,inactive
13,O=C(NCc1ncc(C(F)(F)F)cc1Cl)c1c(Cl)cccc1Cl,8.94 µM (active)
14,C=Cc1ccc(O)c(OC)c1,20 µM (active)
15,O=C1C=CC(=O)N1c1cccc(N2C(=O)C=CC2=O)c1,inactive
16,CN1CCN(C)CC1,inactive
17,CCNc1nc(NC(C)(C)C)nc(OC)n1,inactive
18,Cc1ccc2n[nH]nc2c1,inactive
19,COC(=O)c1ccc([N+](=O)[O-])cc1,inactive

row,SMILES,Potency
1,Clc1nc(C(Cl)(Cl)Cl)c(Cl)c(Cl)c1Cl,3.99 µM (active)
2,CCCCCN=C(N)N/N=C/c1c[nH]c2ccc(OC)cc12,inactive
3,C/C=C/C(=O)OCC(C)C,inactive
4,C=C1CC[C@H]2O[C@]2(C)CC[C@@H]2[C@@H]1CC2(C)C,inactive
5,Oc1ccc2c(c1)CCC2,inactive
6,C=CC(C)(C)O,inactive
7,Cc1ccc(S(=O)(=O)C(I)I)cc1,39.9 µM (active)
8,C=CC(=O)O[C@H]1C[C@@H]2CC[C@@]1(C)C2(C)C,inactive
9,CCOC(=O)C1=NN(c2ccc(Cl)cc2Cl)C(C)(C(=O)OCC)C1 (stereo not drawn),35.6 µM (active)
10,CC1(C)[C@H]2CC[C@]1(C)C(=O)C2,inactive
11,O=c1cc[nH]cc1,inactive
12,O=C1OCc2ccccc21,inactive
13,O=c1[nH]cccc1O,inactive
14,CCn1c2ccccc2c2ccccc21,inactive
15,O=C(CCCCCCCCc1cccnc1)N1CCC(C=C(c2ccccc2)c2ccccc2)CC1,0.399 µM (active)
16,C/C=C/C(=O)C1=C(C)C=CCC1(C)C,inactive
17,CCOC(=O)[C@H](C)O,inactive
18,COc1cc(/C=C/C(=O)CC(=O)/C=C/c2ccc(O)c(OC)c2)ccc1O,10.1 µM (active)
19,Cc1ccc(C=O)cc1,inactive
